One compound from PubChem BioAssay (EPA / NIEHS) can be followed below.

Records with an inconclusive call do not appear. Activity calls are given as the source filed them. How the source made its calls, unless noted: active means hit-call score of the fitted dose curve at least 0.9, where 1 is the maximum; inactive means score below 0.9.

Experiment [1] in a line: UKN5_HCS_SBAD2_cell_viability: Viability Assessment in the University of Konstanz (UKN) Leist Lab Neurite Outgrowth Assay in human iPSC-derived immature Dorsal Root Ganglia Neurons (UKN5) (AID 2284056). The essentials:
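iPSC-derived immature peripheral neurons (SBAD2) seeded on Matrigel with CHIR99021, SU5402 and DAPT, dosed 1 h later for 24 h. Viability from Hoechst H-33342 and calcein-AM live staining, high-content imaging; bidirectional fit versus DMSO.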

Experiment [2] can be described thus: CCTE_Shafer_MEA_dev_LDH: CCTE's Lactate Dehydrogenase Assay for Cytotoxicity in the Neural Network Formation Assay, Shafer Lab (AID 2284068; active means hit-call score of the fitted dose curve at least 0.9, where 1 is the maximum;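 further: exposure for twelve days from plating with re-dosing on DIV 5 and 9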). In a few lines:
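Primary rat cortical neurons were cultured on PEI-coated MEA plates and exposed from plating through day 12, with compound renewed at medium changes on DIV 5 and 9. LDH activity was read spectrophotometrically; loss of signal versus DMSO indicates reduced viability.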

A short description of experiment [3]: UKN5_HCS_SBAD2_neurite_outgrowth: University of Konstanz (UKN) Leist Lab Neurite Outgrowth Assay in human iPSC-derived immature Dorsal Root Ganglia Neurons (UKN5) (AID 2284070). As to conditions: actives raise or lower the signal. In a few lines:
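Cryopreserved SBAD2 peripheral neurons were seeded at 100.000 cells/cm2 in N2-S/KSR medium containing CHIR99021, SU5402 and DAPT, then exposed to compounds for 24 h. Neurite area from calcein-AM high-content imaging was fitted bidirectionally against DMSO.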

Experiment [4] in a line: CCTE_Shafer_MEA_dev_AB: CCTE's Alamar Blue Assay for Cytotoxicity in the Neural Network Formation Assay, Shafer Lab (AID 2284083; active means hit-call score of the fitted dose curve at least 0.9, where 1 is the maximum;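 further: resazurin reduction fluorescence as viability of cultured neurons; twelve days of exposure from plating with re-dosing on DIV 5 and 9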). In a few lines: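 Resazurin fluorescence, relative to DMSO, gauges viability after twelve days of exposure that began at plating of rat cortical neurons (1.5 x 10^5 cells/well, 48-well MEA); treatment renewed with full medium exchange on DIV 5 and 9.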
A general note: Resazurin is reduced to fluorescent resorufin, in cell work by metabolically active cells.

Experiment [5] can be described thus: CCTE_Shafer_MEA_dev_mutual_information_norm: CCTE's Neural Network Formation Assay for Mutual Information Normalization, Shafer Lab (AID 2284091). The essentials:
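Shared information across electrodes, tracked on days 5, 7, 9 and 12 of network development and collapsed as trapezoidal area under the curve. Rat cortical cultures were treated continuously from plating, with treatment renewed at feeds on DIV 5 and 9; DMSO baseline, negative-direction fit.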

Experiment [6] in a line: UKN4_HCS_LUHMES_neurite_outgrowth: University of Konstanz (UKN) Leist Lab Neurite Outgrowth Assay in human LUHMES cells (UKN4) (AID 2284206). As to conditions: actives raise or lower the signal. The essentials: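 Read-out: calcein-AM neurite area by high-content fluorescence imaging, with Hoechst H-33342 viability counterstain, after 24 h chemical exposure of day-2 differentiated LUHMES cells. Activity fitted bidirectionally against DMSO baseline.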

Experiment [7] is described as follows: IUF_NPC1a_proliferation_area_72hr: Leibniz Research Institute for Environmental Medicine (IUF) 72-hour Neural Progenitor Cell Proliferation Area Assay (NPC1a) (AID 2284208). The essentials: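 Proliferation is scored as sphere area gain in primary human fetal neural progenitors treated for 72 h in EGF/FGF-containing medium. Viability, LDH and BrdU readouts come from the same wells.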

Experiment [8] can be described thus: IUF_NPC1_viability_72hr: Viability Assessment at 72 hours in the Leibniz Research Institute for Environmental Medicine (IUF) Neural Progenitor Cell Proliferation Assay (NPC1) (AID 2284209). In a few lines: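 Alamar blue fluorescence (RFU) after 72 h exposure, normalized to DMSO baseline. hNPC spheres from GW 16-19 fetal cortex, single sphere per well in growth-factor medium; no compound renewal.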

Experiment [9] is described as follows: UKN4_HCS_LUHMES_cell_viability: Viability Assessment in the University of Konstanz (UKN) Leist Lab Neurite Outgrowth Assay in human LUHMES cells (UKN4) (AID 2284232). The essentials: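 Day-2 differentiated LUHMES, 30000 cells/well, dosed ~30 min–2 h post-seeding; 24 h treatment incl. staining; Hoechst H-33342 + calcein-AM at 23.5 h; HCS imaging; DMSO-normalized, bidirectional fit.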

A short description of experiment [10]: UKN2_HCS_IMR90_cell_viability: Viability Assessment in the University of Konstanz (UKN) Leist Lab Neural Crest Cell Migration Assay in human induced IMR90 Pluripotent Stem Cells (UKN2) (AID 2284233).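 Further: cells exposed to compound for 24 h after a 24 h migration phase.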 The essentials: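 After calcein-AM/Hoechst staining, viability is quantified by high-content fluorescence imaging, relative to DMSO, in iPSC (IMR90)-derived neural crest cells. Exposure lasts 24 h, starting after a 24 h migration period on PLO/laminin/fibronectin coating.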

Experiment [11] can be described thus: IUF_NPC2c_oligodendrocyte_migration_120hr: Leibniz Research Institute for Environmental Medicine (IUF) 120-hour Neural Progenitor Cell Migration Assay for Oligodendrocyte Migration (NPC2c) (AID 2284297).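 Further: O4-positive oligodendrocyte migration distance divided by radial glia migration distance.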 In a few lines: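 Primary hNPC spheres migrating on extracellular matrix, exposed five days to a 7-point dilution series with solvent control. Oligodendrocyte migration was scored by high-content imaging of O4 immunostaining and expressed relative to radial glia distance.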

Experiment [12] is described as follows: IUF_NPC2a_radial_glia_migration_120hr: Leibniz Research Institute for Environmental Medicine (IUF) 120-hour Neural Progenitor Cell Migration Assay for Radial Glia Migration (NPC2a) (AID 2284298). The essentials: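 In this multiplexed test, fetal hNPC spheres migrate radially on poly-D-lysine/laminin in N2 medium (37C, 5% CO2, pH 7.2-7.6) under continuous compound exposure over five days. Migration is scored at 120 h from automated Hoechst nuclear imaging.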

A short description of experiment [13]: IUF_NPC2b_neuronal_migration_120hr: Leibniz Research Institute for Environmental Medicine (IUF) 120-hour Neural Progenitor Cell Migration Assay for Neuron Migration (NPC2b) (AID 2284300). The essentials: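 Neurons identified by TUBB3 immunostaining and Hoechst nuclei; migration distance measured automatically on fixed wells at 120 h, normalized to glia migration. Exposure spanned five days of differentiation in N2 medium, seven test concentrations.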

Experiment [14] can be described thus: IUF_NPC3_neuronal_differentiation_120hr: Leibniz Research Institute for Environmental Medicine (IUF) 120-hour Neuronal Differentiation Assay (NPC3) (AID 2284301). In a few lines: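 Value is percent TUBB3-positive neurons among Hoechst-stained nuclei in the migration area, scored by trained CNN after 120 h differentiation. Primary hNPC spheres on poly-D-lysine/laminin, N2 medium, continuous dosing from day 0, half-refeed day 3; DMSO reference.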

A short description of experiment [15]: IUF_NPC4_neurite_length_120hr: Leibniz Research Institute for Environmental Medicine (IUF) 120-hour Neuronal Morphology Assay for Neurite Length (NPC4) (AID 2284302). The essentials:
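Neurite length, the mean in um across TUBB3-stained neurons, is derived by skeletonization of high-content images after 120 h differentiation. Compound exposure, 7 concentrations plus solvent control, ran from plating of hNPC spheres on poly-D-lysine/laminin, with medium half-replaced on day 3.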

Experiment [16] can be described thus: IUF_NPC5_oligodendrocyte_differentiation_120hr: Leibniz Research Institute for Environmental Medicine (IUF) 120-hour Oligodendrocyte Differentiation Assay (NPC5) (AID 2284304; active means hit-call score of the fitted dose curve at least 0.9, where 1 is the maximum;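 further: primary human fetal neural progenitor spheres plated to migrate and differentiate; share of O4-positive cells among Hoechst nuclei found by CNN image analysis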). In a few lines:
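Human primary NPC neurospheres migrating and differentiating on laminin for 120 h under continuous compound exposure (serial dilution, solvent control). Endpoint: percent O4+ oligodendrocytes among Hoechst nuclei, detected by CNN image analysis, with DMSO as negative control.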

Experiment [17] in a line: IUF_NPC4_neurite_area_120hr: Leibniz Research Institute for Environmental Medicine (IUF) 120-hour Neuronal Morphology Assay for Neurite Area (NPC4) (AID 2284305; active means hit-call score of the fitted dose curve at least 0.9, where 1 is the maximum). In a few lines:
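Neurite area (pixels, nuclei excluded) of TUBB3-positive neurons from hNPC spheres differentiating 5 days under continuous exposure at 37 C, 5% CO2. High-content imaging; loss of signal versus DMSO control across 7 concentrations.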

The nature of experiment [18]: IUF_NPC2-5_cytotoxicity_72hr: Cytotoxicity Assessment at 72 hours in the Leibniz Research Institute for Environmental Medicine (IUF) Neural Progenitor Cell Migration and Differentiation Assay for Cytotoxicity (NPC2-5) (AID 2284306; active means hit-call score of the fitted dose curve at least 0.9, where 1 is the maximum;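 further: LDH release into supernatant measured by resorufin fluorescence marking membrane damage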). In a few lines: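 Membrane-integrity cytotoxicity at 72 h, read as LDH-driven resorufin fluorescence in supernatant. hNPC spheres from fetal cortex differentiate on coated plates in N2 medium, 37C, 5% CO2; seven serial compound concentrations plus solvent control (DMSO ≤0.1%).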

Experiment [19] is described as follows: IUF_NPC2-5_cytotoxicity_120hr: Cytotoxicity Assessment at 120 hours in the Leibniz Research Institute for Environmental Medicine (IUF) Neural Progenitor Cell Migration and Differentiation Assay (NPC2-5) (AID 2284307; active means hit-call score of the fitted dose curve at least 0.9, where 1 is the maximum). In a few lines:
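Fluorescence (RFU) from LDH-driven resazurin reduction in medium supernatants measured loss of membrane integrity after 120 h of compound exposure of differentiating primary human neural progenitor spheres on an extracellular matrix.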

The nature of experiment [20]: IUF_NPC2-5_cell_number_120hr: Cell Number Assessment at 120 hours in the Leibniz Research Institute for Environmental Medicine (IUF) Neural Progenitor Cell Migration and Differentiation Assay (NPC2-5) (AID 2284308).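 Further: count of Hoechst-stained nuclei in migration zone around plated human neural progenitor spheres.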 In a few lines:
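Cell number is taken as all Hoechst-positive nuclei detected in the area into which cells migrate out of the sphere, scored at 120 h and referenced to DMSO solvent control, which was kept at no more than 0.1%.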

The nature of experiment [21]: IUF_NPC2-5_viability_120hr: Viability Assessment at 120 hours in the Leibniz Research Institute for Environmental Medicine (IUF) Neural Progenitor Cell Migration and Differentiation Assay (NPC2-5) (AID 2284312). In a few lines:
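Alamar blue resorufin fluorescence read after 5 days of differentiation, with compound present from day 0 and replenished at day 3. Primary hNPC spheres on laminin-coated plates, 37C; seven concentrations plus solvent control, fitted against DMSO.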

Experiment [22] is described as follows: IUF_NPC1_cytotoxicity_72hr: Cytotoxicity Assessment at 72 hours in the Leibniz Research Institute for Environmental Medicine (IUF) Neural Progenitor Cell Proliferation Assay (NPC1) (AID 2284332; active means hit-call score of the fitted dose curve at least 0.9, where 1 is the maximum;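 further: rising LDH signal means more cytotoxicity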). In a few lines: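 LDH in supernatant, resazurin→resorufin fluorescence (RFU), 72 h exposure, no re-dosing. Cells: primary hNPC spheres, one per well, EGF+FGF medium, 37C/5% CO2, pH 7.2-7.6. Fit: positive direction vs baseline and dynamic range.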

Usually AC50 stands for the midpoint of the concentration-response curve, whichever way the signal moves. As for `Brc1ccc(Oc2cc(Br)c(Br)cc2Br)c(Br)c1`, the outcome in [1], in experiment [3], in [5], in experiment [7], in [8] and in experiment [9] was inactive. For the same compound, the result in experiment [10], in [11], in experiment [12], in experiment [13], in experiment [14] and in experiment [15] was inactive. The outcome in [16], in experiment [17], in experiment [18], in experiment [19], in [20] and in experiment [21] was inactive. For the same compound, in experiment [22], the outcome was inactive. In addition, the AC50 in experiment [2] was 11.9 µM (active); in [4], 13.6 µM (active); in [6] it was 13.4 µM (active).
